TDP1 cell CPT: DT40-hTDP1 cell growth loss with CPT | chicken DT40 Tdp1-/-;hTDP1 cells + 20 nM CPT, ATP luminescence, 48 h | Potency, µM (series often up to 46.2 µM), for the others: at the top dose activity change, negative = growth inhibition, usual class: inhibitors | 420,000 tested, 12% active | AID 686979; note: % is set by controls: 0 for no effect and ±100 for the full control effect; nearly all actives have a fitted effect of over 55% in size
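Chicken DT40 Tdp1-/- cells complemented with human TDP1, 400 cells/well, exposed to compounds plus 20 nM camptothecin for at least 48 h at 37 C; viability read as ATP content by CellTiter-Glo luminescence.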
ClpP mod: qHTS Assay for Activators of ClpP; purified B. subtilis ClpP, FRET peptide cleavage, 20 min; Potency, µM (series often up to 57.5 µM), for inactives: at the highest dose activity change, negative = active; 340,000 tested, 1.9% active; AID 651965, 2013; active = well fitted falling curve with a large enough effect; inconclusive = small, poorly fitted or top-dose-only effect; inactive = no such curve, though single readings can be large or run the other way; note: the source files actives as falling curves though it sought activators and does not explain the sign; nearly all actives have a fitted effect of over 65% in size
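Buffer: 100 mM Tris/HCl pH8, 100 mM KCl, 0.05% low protease BSA, 2.5% glycerol, 0.01% Tween-20. ClpP 10 microg/mL final; 20 min RT; delta FRET normalized to ADEP and DMSO controls.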
TDP1 cell noCPT: qHTS for Inhibitors of human tyrosyl-DNA phosphodiesterase 1 (TDP1): qHTS in cells in absence of CPT. DT40 Tdp1-/- hTDP1 cells, no CPT, ATP luminescence, 48 h. Potency, µM (highest dose often 46.2 µM), for inactives: top-dose activity change, negative = growth inhibition, hits mostly inhibitors. 420,000 tested, 15% active; note: % is set by controls: 0 for no effect and ±100 for the full control effect; nearly all actives have a fitted effect of over 55% in size
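Luminescent ATP content (CellTiter-Glo) served as the growth readout. Knockout chicken DT40 cells expressing human TDP1 were exposed to compounds without camptothecin for a minimum 48 hr at 37 °C.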
TDP1 inh: TDP1 (human) enzyme inhibition. 350,000 tested, 0.28% active. Potency, µM (titrated, usually from 130 µM), for the others: at the highest dose activity change, negative = inhibition, most hits filed as inhibitors. AID 485290. recombinant TDP1, AlphaScreen DNA substrate cleavage; note: % is set by controls: 0 for no effect and ±100 for the full control effect; nearly all actives have a fitted effect of over 40% in size
Target sequence (Q9NUW8 whole entry, looked up): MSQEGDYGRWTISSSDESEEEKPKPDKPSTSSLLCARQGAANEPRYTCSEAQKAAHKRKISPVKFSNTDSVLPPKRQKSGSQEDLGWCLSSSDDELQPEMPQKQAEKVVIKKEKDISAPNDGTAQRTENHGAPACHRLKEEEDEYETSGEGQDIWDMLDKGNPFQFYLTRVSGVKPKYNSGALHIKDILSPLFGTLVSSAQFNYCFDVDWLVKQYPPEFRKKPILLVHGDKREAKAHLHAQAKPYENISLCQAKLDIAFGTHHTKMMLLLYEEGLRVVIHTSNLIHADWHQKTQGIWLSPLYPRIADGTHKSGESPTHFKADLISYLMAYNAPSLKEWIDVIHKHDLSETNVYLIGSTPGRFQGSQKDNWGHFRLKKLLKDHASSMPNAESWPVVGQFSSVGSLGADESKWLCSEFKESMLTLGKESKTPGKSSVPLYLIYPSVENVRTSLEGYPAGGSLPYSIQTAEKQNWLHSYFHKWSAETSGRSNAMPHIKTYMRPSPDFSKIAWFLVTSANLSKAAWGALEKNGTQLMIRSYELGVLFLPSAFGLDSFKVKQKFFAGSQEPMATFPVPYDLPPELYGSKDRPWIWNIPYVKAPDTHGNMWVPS
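Compounds were preincubated with Tdp1 (1 nM final) for 15 min at room temperature before substrate (15 nM final) started a 5 min reaction; beads (10 ug/ml final) were then added for 10 min before AlphaScreen detection.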
* hit, by the source's call; ? = inconclusive; · = not tested or not shown; ! = not confirmed by another sample; [ ] = remark or other dose. In the library only some 17% were active in any assay of this set; here they are far more common. Unless noted, calls come from the whole dose curve; as a rule, active = well fitted curve in the direction sought with a large enough effect; inconclusive = small, poorly fitted or top-dose-only effect, or another doubt; inactive = no such curve, though single readings can be large; an effect the other way counts as inactive or inconclusive. Potency is the fitted concentration of half-maximal effect.

SMILES | TDP1 cell CPT | ClpP mod | TDP1 cell noCPT | TDP1 inh
Cc1c(C(=O)NC2CCCc3ccccc32)cccc1[N+](=O)[O-] (configuration not stated) | ? | · | 13µM* | ·
Cc1noc(C)c1C(=O)N1CCC2(CCCN(C(=O)Nc3cccc(F)c3)C2)CC1 | 14.5% | · | -3.1% | ·
COc1ccc(CCNc2ncccc2C#N)cc1OC | -25.0% | · | ? | 9.0%
O=C(Nc1cccc(C(=O)N2CCN(c3cccc(Cl)c3)CC2)c1)c1nsc2ccccc12 | 18.4µM* | -8.0% | 16.4µM* | -2.7%
Cc1ccccc1Oc1nc2ccccn2c(=O)c1/C=C(\C#N)C(=O)Nc1c(C)n(C)n(-c2ccccc2)c1=O | ? | -1.1% | ? | 2.3%
CCCCN(C(=O)CSCC(=O)Nc1ccc(C)cc1)c1c(N)n(CCCC)c(=O)[nH]c1=O | ? | -2.0% | ? | -9.0%[0.505 µM]
CN(Cc1ccccc1)C(=O)[C@@H]1CCCN1C(=O)[C@@H]1CCCN1C(=O)c1ccccc1 | -15.6% | 2.2% | -16.8% | ·
COc1ccc(Cn2c(O)c(C=Nc3ccccc3C(=O)O)c3ccccc3c2=O)cc1 | 14.6µM* | · | 10.3µM* | 9.6%
COc1ccc(CCNC(=O)c2ccc(Cn3c(=O)c4ccccc4n(Cc4ccc(F)cc4Cl)c3=O)cc2)cc1OC | -12.6% | 1.2% | -23.4% | 0.9%
CCOC(=O)[C@H]1[C@H]2COc3ccccc3[C@@H]2N2C(=O)CNC(=O)[C@@]12C | -8.4% | -2.2% | -7.3% | 1.3%
CC(Oc1cccc(Cl)c1)C(=O)N(C)CC(=O)Nc1ccc(N2CCOCC2)cc1 (configuration not stated) | 13µM* | -0.9% | 16.4µM* | 4.9%
O=C(CCNC(=O)c1ccc([N+](=O)[O-])cc1)Oc1ccc(F)c(F)c1 | -5.8% | 1.7% | -15.4% | 0.0%
CN(C)CC(C)(C)CNS(=O)(=O)c1ccc(Cl)c(Cl)c1 | -24.2% | -0.9% | 2.31µM*! | 2.5%
CCc1nnc(NC(=O)C2CCN(c3nccc(C)n3)CC2)s1 | 2.7% | 31.6µM* | -0.4% | 3.3%
Nc1c(Cl)cc(N=Nc2ccccc2)cc1Cl | ? | · | 13µM* | ·
Cc1cc2nc(-c3ccc(F)cc3)c(Cc3ccccc3)n2c(C)c1Br | 20.6µM* | -0.2% | 20.6µM* | ·
CCc1ccc(CN2CCC(n3nccc3NC(=O)c3ccccc3Cl)CC2)cc1 | 23.1µM* | -9.5% | ? | 1.0%
Cc1ccc(S(=O)(=O)NC(CC(C)C)C(=O)NCC(c2ccco2)N2CCCCC2)cc1 (configuration not stated) | 23.1µM* | -6.6% | ? | -2.1%
COc1ccc(CN2C(=O)c3ccccc3C2c2nnnn2-c2c(C)cccc2C)cc1OC (configuration not stated) | ? | -3.0% | ? | ·
CC1C(C(=O)Nc2ccccc2)CCCC1(C)C(=O)O (configuration not stated) | -1.3% | -2.9% | -17.7% | -1.0%
CC1CCN(C(=O)Cn2cc(SCc3ccccc3)c3ccccc32)CC1 | 20.6µM* | 2.6% | 16.4µM* | 2.6%
CC1c2cc3c(cc2CCN1S(=O)(=O)c1ccccc1)OCCCO3 (configuration not stated) | ? | -3.6% | -20.1% | 0.3%
Cc1ccc(CNC(=O)C2c3ccccc3C(=O)N3CCc4ccccc4C23)o1 (configuration not stated) | ? | -17.1% | 23.1µM* | 4.0%
Cn1c(=O)c2c([nH]c(=O)n2Cc2ccc(Cl)cc2Cl)n(C)c1=O | 2.1% | -1.0% | 7.7% | ·
O=C1c2ccc(Cl)cc2S(=O)(=O)c2cccc(C(=O)N3CCC(Cc4ccccc4)CC3)c21 | ? | 0.7% | 23.1µM* | 5.8%
SMILES | TDP1 cell CPT | ClpP mod | TDP1 cell noCPT | TDP1 inh
CC(=O)OC[C@@]1(O)C[C@@]23CC[C@@H]4c5ccoc5CC[C@@]4(C)[C@@H]2CCC1C3 | -14.2%[9.04 µM] | · | -20.5%[9.04 µM] | 5.6%
COc1ccc(C(C)=O)cc1Cn1c(C)c(C(=O)NCc2ccc(C(F)(F)F)cc2)sc1=O | ? | -0.1% | ? | ·
O=S(=O)(NCC(c1cccs1)S(=O)(=O)c1ccccc1)c1ccccc1 (configuration not stated) | 1.16µM* | -1.5% | 1.84µM* | -5.2%
Cc1ccc2c(CN3CCN(C(=O)c4ccc(F)cc4)CC3)cc(=O)oc2c1 | 18.4µM* | -0.2% | -61.1% | 2.3%
Cc1ccc(S(=O)(=O)N2CCN(c3nc(C(C)C)c4c(c3C#N)CC(C)(C)OC4)CC2)cc1 | 15.8µM* | 14.1µM* | 15.8µM* | -0.7%
COc1ccc(C2CC(C(F)(F)F)n3nc(C(N)=O)c(Cl)c3N2)cc1OC (configuration not stated) | -26.6% | -2.5% | ? | 2.9%
Cc1cc(NC(=O)CS(=O)(=O)c2ccc(Cl)cc2)no1 | 11.5% | -0.5% | -9.6% | 5.0%
CC(C)(C)NC[C@@H](O)COc1nsnc1N1CCOCC1 | -0.2% | · | 3.1% | -7.3%[56.1 µM]
CCCCC(=O)OC1=C(C(=O)c2ccccc2)N(C)S(=O)(=O)c2ccccc21 | ? | -0.1% | 23.1µM* | 7.0%
CCOc1cc(N2CCOCC2)c(OCC)cc1NC(=O)CCC1CCCC1 | 16.4µM* | 0.4% | 18.4µM* | 5.1%
Cc1oc(-c2cc(F)ccc2F)nc1CN(C)Cc1ccc2nccnc2c1 | ? | -3.5% | 16.4µM* | 0.0%
CN1CCN(C(=O)c2cc(C(C)(C)C)cc(C(C)(C)C)c2)CC1 | -1.7% | · | -13.5% | 9.9%
Cc1c(-c2ccccc2)oc2c(C(=O)N3CCN(c4ccccc4F)CC3)cccc2c1=O | 20.6µM* | 1.7% | 20.6µM* | -2.7%
Cc1cccc(C(=O)NCC(c2ccc3c(c2)OCO3)N2CCOCC2)c1 (configuration not stated) | ? | -3.0% | 23.1µM* | -2.2%
COc1ccc(C(=O)OCC(=O)NC(=O)NC(C)C)cc1OC | -29.8% | -9.7% | -4.9% | -2.9%
COc1cccc(/C=N/n2c(N)c(S(=O)(=O)c3cccs3)c3nc4ccccc4nc32)c1OC | 7.31µM* | 2.82µM* | 5.8µM* | 4.9%
O=C(NC(=C(Cl)Cl)S(=O)(=O)c1ccc(Cl)cc1)c1ccccc1 | 6.51µM* | -2.3% | 9.2µM* | 0.0%
CCOCCN(C(=O)c1ccccc1Cl)c1ccccc1 | 4.3% | -1.6% | ? | 7.0%
C[C@H](CO)N1C[C@H](C)[C@@H](CN(C)Cc2ccc(Cl)c(Cl)c2)Oc2ccc(NC(=O)Cn3cnnn3)cc2C1=O | ? | -4.2% | -1.6% | 4.6%
CCN(CC)CCNC(=O)c1cc(Nc2ccc(OC)c(OC)c2)nc2ccccc12 | -25.1% | 0.6% | 11.2% | ·

Assay outcomes (PubChem)
